This is an account of results in PubChem BioAssay AID651550 (National Center for Advancing Translational Sciences (NCATS), 2012).

Screen size: about 360,000 compounds; about 1,100 (0.31%) were called active. The sample holds actives, similar compounds and a random draw of the others, so the mix is not that of the screen. Cut-off read from the data, not from the text of the source: active = activity change below about -80%; inconclusive = mostly about -51% to -80%; inactive = weaker than that.
% is set by controls: 0 for no effect and ±100 for the full control effect.

This assay concerns the target RAC-alpha serine/threonine-protein kinase (Homo sapiens) (UniProt P31749). Put plainly: HTS Assay for Inhibitors of Akt Phophorylation: Primary Screen. Particulars: Neuro2A IGF-stimulated pAkt S473 HTRF, 20 min; at 50 µM, stronger effect = lower value. The source says:
The serine/threonine protein kinase Akt (protein kinase B) regulates various cellular processes, including cell survival, growth, proliferation, migration and differentiation. It has been well established that Akt is activated through two essential steps involving membrane translocation and phosphorylation. Cytosolic Akt is recruited to the plasma membrane via the interaction between the PH domain and membrane PIP3 produced by phosphoinositide-3 kinase (PI3K) upon growth factor receptor stimulation. The membrane-Akt interaction results in conformational changes of Akt, enabling its activation through phosphorylation at T308 in the kinase domain and at S473 in the C-terminal hydrophobic motif by PDK1 and mTOR-rictor complex (mTORC2), respectively. […] These findings indicate that S473 phosphorylation, as an important modulator of Akt activation, may be a valuable drug target for cell growth, survival, proliferation and differentiation. These inhibitors also may have significant therapeutic potential with fewer side effects, especially for the conditions involving hyperactive Akt signaling, such as cancer and Alzheimer's disease.
To this end, a miniaturized assay was developed to be screened against the Molecular Libraries Small Molecule Repository (MLSMR).
NIH Chemical Genomics Center [NCGC]
NIH Molecular Libraries Probe Centers Network [MLPCN]
Assay Submitter (PI): Hee-Yong Kim, National Institute on Alcohol Abuse and Alcoholism
3 uL of Neuro2A cell suspension in DMEM containing 0.5% FBS and […] antibiotics mix was plated in a white solid bottom tissue culture-treated 1536-well plate (Greiner Bio-One, Monroe, NC) at 4,500 cells per well and incubated overnight at 37 deg C. 23 nL/well of compound solutions in DMSO was added with Pintool transfer (Kalypsis, San Diego, CA) at single […] final concentration. Then, the cells were stimulated with 1.5 uL of IGF (6 nM final concentration) and incubated at 37 deg C for 20 min. The reaction was terminated by the addition of 1.5 uL blocking reagent mixed with lysis buffer (1:25 correspondingly) provided with HTRF(R) Phospho Akt (Ser473) kit (Cisbio US, Bedford, MA), with following incubation for 50 min at ambient temperature. The detection HTRF conjugates from the kit were prepared according to the protocol, pre-mixed 1:1 prior to dispensing, and 2 uL/well was added with BioRAPTR FRD dispenser (Beckman Coulter). The assay plates were incubated for 24 hours at ambient temperature, and the HTRF fluorescence was measured using Envision plate reader (PerkinElmer) with excitation at 330nm, emission at 615nm (Eu(3)-Cryptate donor signal) and 665nm (d2 acceptor signal). The ratio of […] was calculated for each well.
In general terms: TR-FRET usually uses a lanthanide donor and a delayed reading to cut background.
In the case of `Nc1ccc(N=Nc2ccccc2Cl)c(N)n1`, the activity change entry is “inactive”.
For `COc1ccccc1NC(=O)C1CCCN1S(=O)(=O)c1ccc(Cl)cc1` (centres undefined), the activity change result was “inactive”.
For `CCOc1ccccc1NC(=O)CCS(=O)(=O)c1cccc2nsnc12` the value was “inactive”; for `COC(=O)C1=CN(c2c(C)cc(C)cc2C)C(N)=C(C#N)C1c1cccc(F)c1` (centres undefined), “inactive”.
Regarding `C=CCNC(=O)CCCOc1cccc(C)c1`, the activity change is 3.56% (inactive).
Then `O=C(C[C@H]1CC[C@H]2[C@@H](COC[C@H](O)CN2C(=O)c2ccccn2)O1)N1CCN(c2ccccc2)CC1`, with “inactive”.
Then `Cn1c(=O)c2c(-c3cccc(Br)c3)c(C#N)c(N)nc2n(C)c1=O`, with “inactive”.
Take `COCCNC(=O)C1C(=O)Nc2ccccc2C(=O)N1c1ccc2c(c1)OCCO2` (centres undefined): the activity change entry was “inactive”.
`CC(C)N1C(=O)c2ccccc2NC(=O)C1C(=O)NCc1cccs1` (centres undefined): the activity change result is “inactive”.
On to `O=C(NCc1ccccc1)[C@H]1C[C@@H]1[C@H](NP(=O)(c1ccccc1)c1ccccc1)c1ccccc1`, for which the activity change entry is “inactive”.
For `Cc1cccc(C(=O)Nc2ccc(Oc3cnccn3)cc2)c1`, the activity change entry is “inactive”.
Then `CC(CN1CCCCC1)OC(=O)c1ccccc1Cl` (centres undefined), with -96.5% (active); and `CCCCOCCCNC(=O)C[C@@H]1C[C@@]2(C(=O)OCC)CCCC=C2N(CCC2=CCCCC2)C1=O`, with “inactive”.
In the case of `Cc1cccc(C)c1NC(=O)C(c1cccc(F)c1)N1CCN(C)CC1` (centres undefined), the activity change entry is “inactive”.
For `CC(=O)OCc1cc2cc(C)ccc2[nH]c1=O`, the activity change is -102% (active).
For `CC(C)(C)NC(=O)C(CCc1ccccc1)n1c(=O)c(-c2ccccc2)nc2ccccc21` (centres undefined), the activity change result is “inactive”.
For `CC1(C(=O)NS(=O)(=O)c2cccc(F)c2)CCN1C(=O)Cc1cc(F)ccc1F` (centres undefined) the value was “inactive”; for `Cn1cnc(S(=O)(=O)N2C[C@@H](O)COC[C@@H]3O[C@H](CC(=O)NC4CCC4)CC[C@H]32)c1`, “inactive”.
Take `Cc1cc(NC(=O)CSc2nc3c(cc2C#N)CCCCC3)no1`: the activity change entry is “inactive”.
For `CC(=O)Nc1ccc(S(=O)(=O)N(C)CC(=O)NCCC2=CCCCC2)cc1` the value was “inactive”; for `CCCc1cc(=O)[nH]c(SCC(=O)Nc2sc3c(c2C#N)CCCC3)n1`, “inactive”.
Then `Cc1cccc(OCc2nnc(SCn3nnc4ccccc4c3=O)o2)c1`, with -101% (active); and `CCOc1ccc(N(CC(=O)OC)S(=O)(=O)c2c(C)noc2C)cc1`, with “inactive”; and `CN(C)c1ccc(Nc2c3c4c(cccc4n(C)c2=O)C(=O)c2ccccc2-3)cc1`, with “inactive”.
For `Cc1ccc(Cl)c(OCC(=O)N2CCc3ccccc3C2)c1` the value was “inactive”.
As for `Cc1cccc2nc(CNc3ccc(F)cc3)cn12`, the activity change is -128% (active).
`Cc1nc2cc(NC(=O)CSc3nc4c(C)cccc4cc3C#N)ccc2s1`: the activity change was -95.1% (active).
Then `Cc1ccc2c(c1)N(C(=O)CCC(=O)NCc1cccnc1)CCO2`, with “inactive”; and `FC(F)(F)c1cccc(-c2nc3ccccc3n2C(c2ccccc2)c2nc3ccccc3[nH]2)c1` (centres undefined), with “inactive”.
On to `CCn1cc(C(=O)NC2CCCCCC2)c(=O)c2cc(S(=O)(=O)N3CCCCC3)ccc21`, for which the activity change result is “inactive”.
Turning to `COc1ccc(C(CNC(=O)CSc2ccccc2)N2CCOCC2)cc1` (centres undefined), the activity change entry is “inactive”.
On to `O=C(CCCn1c(=O)oc2ccccc21)Nc1cccnc1`, for which the activity change is 5.91% (inactive).
Consider `COc1ccc(C2CC(=O)Nc3sc(=N)c4c(N)c(C#N)c(N)nc4c32)cc1OC` (centres undefined), for which the activity change entry was “inactive”.
Then `C=CCNc1nnc(SCC(=O)N2CCCCC2)c2ccccc12`, with 4.07% (inactive).
For `c1ccc(CSc2ncnc3c2sc2nc(N4CCOCC4)c4c(c23)CCCC4)cc1` the value was -92.8% (active); for `C=CCNc1nc(C)nc(OC)n1`, “inactive”.
For `CCCc1ccc(-c2csc(NC(=O)Cc3cccs3)n2)cc1`, the activity change is -105% (active).
Regarding `Cc1cc(Cl)ccc1OCc1nc(-c2ccncc2)no1`, the activity change result was “inactive”.
For `Cc1ccc(C)c(NC(=O)COC(=O)c2nn(C)c(=O)c3ccccc23)c1` the value was “inactive”; for `COc1ccc2ccccc2c1CNCc1ccccn1`, “inactive”; for `Cc1ccc(Nc2nc(-c3ccc(O)cc3O)cs2)nc1`, “inactive”.
For `O=C(c1c(F)cccc1Cl)N1CCN(c2ccccn2)CC1` the value was “inactive”; for `Cc1cccc(C(=O)OC(C)CN2CCCC2)c1` (centres undefined), “inactive”.
For `Cc1cccc2cc(CN(Cc3nnnn3Cc3ccccc3)C3CCCC3)c(=O)[nH]c12` the value was “inactive”.
`FC(F)(F)c1cc(-c2ccco2)nc(NCc2ccc(Cl)cc2)n1`: the activity change was -102% (active).
For `Cc1ccc(N(C(=O)CNC(=O)c2ccco2)C(C(=O)NC2CCCC2)c2ccncc2)cc1` (centres undefined) the value was “inactive”; for `COCCNC(=O)Cn1cc(C(=O)c2cccs2)c2ccccc21`, -3.12% (inactive).
Regarding `Cc1ccc2c(C)c(C(=O)N3CCN(c4ccncc4)CC3)oc2c1C`, the activity change entry is “inactive”.
Then `COc1nc(OC)nc(N(C)CCO)n1`, with -113% (active).
For `Cc1ccccc1NC(=O)CSC(=O)c1ccccc1` the value was “inactive”; for `COc1ccccc1NC(=O)C1CCN(C(=O)c2ccc(C(C)(C)C)cc2)CC1`, “inactive”.
For `COc1ccc(C(=O)NC2CCN(C(=O)Nc3ccc(F)cc3)CC2)cc1` the value was “inactive”; for `CC1(C(=O)Nc2ccc3c(c2)OCCO3)CN(S(C)(=O)=O)CC(=O)N1Cc1cccc(F)c1` (centres undefined), “inactive”.
On to `N#Cc1ccc(C(C(=O)NCc2ccccc2)n2c(=O)c(-c3ccco3)nc3ccccc32)cc1` (centres undefined), for which the activity change entry is “inactive”.
